Compound activity: PubChem, National Center for Advancing Translational Sciences (NCATS)
Cycloheximide cs – Cycloheximide Counterscreen for Small Molecule Inhibitors of Shiga Toxin; cell reporter, cycloheximide protein synthesis inhibition counterscreen; max response, %; 300,000 compounds, 12% hits; AID 2314, 2010; in the data active = max response mostly above about 13%, no sharp cut-off; inactive = mostly below about 14%; note: read at 38.3 µM for the half of the compounds with a filed dose; 0% is about no effect
NS1 function inh – qHTS Assay for Inhibitors of Influenza NS1 Protein Function. AID 2326, 2010. Potency, µM (highest dose often 46.1 µM), for inactives: at the highest dose activity, positive = more growth. 270,000 compounds, 0.4% hits; calls by dose curve; note: potency is the fitted concentration of half-maximal effect; actives are rising curves; nearly all actives have a fitted effect of over 50% in size
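A cell-based growth assay was used: compounds that relieve NS1-induced slow growth of budding yeast raise OD600. Assay medium was yeast nitrogen base with ammonium sulphate and -URA supplement, pH 6.0, with 2% galactose.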
AmpC inh detg – qHTS Inhibitors of AmpC Beta-Lactamase (assay with detergent); P00811; AmpC hydrolysis of nitrocefin, absorbance 480 nm, 0.01% Triton; Potency, µM (top dose mostly 114 µM), without a hit: at the top dose activity change, negative = inhibition, actives largely listed as inhibitors; 370,000 compounds, 0.041% hits;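 note: potency is the fitted concentration of half-maximal effect; 0% = no-compound wells and -100% = no-enzyme wells; nearly all actives have a fitted effect of over 25% in size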
Target sequence (P00811 whole entry, looked up): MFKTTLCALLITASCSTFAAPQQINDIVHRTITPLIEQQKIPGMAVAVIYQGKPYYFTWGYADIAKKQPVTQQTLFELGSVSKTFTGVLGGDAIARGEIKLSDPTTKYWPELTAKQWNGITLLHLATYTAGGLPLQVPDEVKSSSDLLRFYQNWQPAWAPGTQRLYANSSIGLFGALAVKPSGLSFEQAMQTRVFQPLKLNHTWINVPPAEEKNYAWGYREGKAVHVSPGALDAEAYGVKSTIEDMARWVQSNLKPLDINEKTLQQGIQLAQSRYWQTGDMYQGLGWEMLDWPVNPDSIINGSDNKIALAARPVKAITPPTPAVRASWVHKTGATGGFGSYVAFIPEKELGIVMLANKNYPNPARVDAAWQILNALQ
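AmpC (5.3 nM in the dispensed reagent) in 20 mM phosphate pH 7.0 with 0.01% (detergent screen) or 0.0001% Triton X-100 was preincubated with compounds for 15 min at room temperature. Nitrocefin was then added from an 800 uM solution, and hydrolysis was followed at 480 nm.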
Shiga toxin inh – A qHTS for Small Molecule Inhibitors of Shiga Toxin; Vero cells, Shiga toxin protein synthesis inhibition reporter; inhibition, % at 38.7 µM; 290,000 compounds, 9.2% hits; AID 2315, 2010; in the data active = inhibition mostly above about 28%, no sharp cut-off; inactive = mostly below about 43%; note: 0% is about no effect
AmpC inh no detg – qHTS Inhibitors of AmpC Beta-Lactamase (assay without detergent). P00811. 330,000 compounds, 0.52% hits. Potency, µM (titrated, usually from 57.1 µM), for inactives: at the highest dose activity change, negative = inhibition, hits mostly inhibitors. AID 485341, 2010. AmpC nitrocefin hydrolysis, absorbance 480 nm, 0.0001% Triton;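 note: potency is the fitted concentration of half-maximal effect; plate controls were no compound for no effect and no enzyme for full effect; nearly all actives have a fitted effect of over 20% in size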
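AmpC (5.3 nM in the dispensed reagent) in 20 mM phosphate pH 7.0 with 0.01% (detergent screen) or 0.0001% Triton X-100 was preincubated with compounds for 15 min at room temperature. Nitrocefin was then added from an 800 uM solution, and hydrolysis was followed at 480 nm.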
Numbers without * were called inactive; ? = inconclusive; nt = no result given. Only a selection was taken, and hits are over-represented in it overall. Unless noted, calls come from the whole dose curve; as a rule, active = well fitted curve in the direction sought with a large enough effect; inconclusive = small, poorly fitted or top-dose-only effect, or another doubt; inactive = no such curve, though single readings can be large; an effect the other way counts as inactive or inconclusive.

SMILES | Cycloheximide cs | NS1 function inh | AmpC inh detg | Shiga toxin inh | AmpC inh no detg
Cc1ccc(N/N=C2\CS(=O)(=O)N(C)c3ccsc32)cc1 | 51* | nt | -1% | 66* | 15%
Cn1c(SCC2CCCO2)nnc1-c1ccncc1 (stereo unspecified) | -3 | 2% | -9% | 14 | -10%
Cc1ccc(-c2c(NC(=O)c3ccco3)oc3ccccc3c2=O)cc1 | 8 | -11% | ? | 36 | -32%
Nc1c(-c2ccc(Cl)cc2)cnn1-c1cccc(C(F)(F)F)c1 | 19 | -51% | 0% | 41 | -14%
CC(=O)Nc1ccc2nc(-c3ccccc3)cn2c1 | 40* | 2% | -1% | 107* | -11%
CC(=O)Oc1ccc(Cn2cnc3cc4ccccc4cc32)cc1 | 15* | -20% | 0% | 19 | 0%
CN(C)c1ccc(/C=[N+](\[O-])C(C)(C)/C=N/O)cc1 | 1 | -9% | -12% | -11 | -18%
O=C(CSc1nc2ccccc2n1CCc1ccccc1)c1ccc(O)c(O)c1 | 12* | 9% | 2% | 16 | 16µM*
c1ccc(Sc2ncnc3ccccc23)cc1 | 12* | -54% | -10% | 36 | 6%
CC(C)(C)OC(=O)N1CCC(c2cc(-c3cccs3)n[nH]2)CC1 | 26* | -4% | -6% | 20 | 55%
Cc1ccc(CNc2cccnc2)cc1 | 43* | -3% | -2% | 38* | -3%
Cc1ccc2c(C)c(C(=O)N3CCC(O)(c4ccccc4)CC3)oc2c1C | -2 | -74% | -12% | -4 | 51%
Nc1n[nH]c(N)c1N=Nc1ccc(F)cc1 | 33* | nt | 4% | 23 | -54%
COc1ccc(-c2cc(C(=O)NCC3CCCO3)c3ccccc3n2)c(OC)c1 (stereo unspecified) | -3 | 23% | 1% | 2 | 42%
O=C(CCNC(=O)c1ccc([N+](=O)[O-])cc1)NCc1cccs1 | nt | nt | nt | nt | -8%
Cc1cc2ccccc2n1CCNC(=O)c1cccc(Cl)c1 | nt | nt | 17% | nt | nt
CC(=O)N1CCCc2cc(S(=O)(=O)N3CCCC(C(=O)N4CCN(c5ccccc5F)CC4)C3)ccc21 (stereo unspecified) | nt | nt | -6% | nt | nt
Clc1ccccc1Nc1nc(-c2cccnc2)cs1 | 41* | -38% | 8% | 50* | 5%
O=C1OCCC1(c1ccccc1)c1ccccc1 | nt | nt | -4% | nt | -8%
O=C(NCc1cc2ccccc2[nH]1)C1CCC(=O)N(CCCN2CCCC2=O)C1 (stereo unspecified) | 12 | 4% | -1% | -5 | 118%
CCCCC(=O)Nc1cccc(-c2nc3ncccc3o2)c1C | 15* | -4% | -9% | 43 | 5%
COc1cccc(C(Nc2ccccn2)c2c(NC(=O)c3ccco3)sc(C)c2C)c1 (stereo unspecified) | 1 | -26% | 1% | 6 | -25%
O=C(Cn1cc2c(n1)CCCCC2)NCCCN1CCOCC1 | -3 | -2% | ? | -3 | 45µM*
CCn1c(=N)c(C(=O)NC2CCCCC2)cc2c(=O)n3cc(C)ccc3nc21 | nt | nt | -2% | nt | nt
FC(F)Oc1ccccc1/C=N/Nc1nc2ccccc2o1 | 44* | -26% | -13% | 74* | -33%
SMILES | Cycloheximide cs | NS1 function inh | AmpC inh detg | Shiga toxin inh | AmpC inh no detg
CC(=O)Nc1ccc(O)c(-c2nc3ccccc3s2)c1 | 49* | nt | -4% | 131* | -18%
Cc1cc(NC(=O)c2cc(-c3ccc(O)cc3)on2)no1 | 42* | 2% | -6% | 93* | -12%
N#C/C(=C\c1ccc(O)cc1)C(=O)N1CCCC1 | 10 | 4% | -3% | 21 | -45%
NC(=S)Nc1cccc2cccnc12 | 4 | 3% | -3% | 15 | -11%
COc1ccc(/C=N/NC(=S)Nc2ccccc2[N+](=O)[O-])cc1O | 60* | -17% | -4% | 62* | -39%
COc1ccc(-c2cc(C(=O)Nc3sc4c(c3C#N)CCCC4)no2)cc1OC | nt | nt | 17% | nt | nt
COc1nc(N)c(S(=O)(=O)c2ccccc2C)cc1C#N | 2 | -3% | 6% | 12 | 0.16µM*
Oc1ccc(-c2cn3c(n2)SCC3)cc1 | 13 | -3% | -2% | 20 | -9%
Cc1cc(OCC(=O)Nc2ccc3c(c2)OCCO3)ccc1Cl | 39* | -74% | -3% | 107* | -5%
